# The supplement of paper PMC8728848
# This is one part of a sample in which the strongest signals are shown more often than they occur.
# B1: DrGal3 (Danio rerio) (protein)
# chain: MDLSDALDAPPQQNNQQAGGPVWPGQPANPVWPGQPANPTWPGQPNQPAWPGQPNQQWPGQPGQPTAPGWPGPAPQTGPYGAPGQAPQVLTVPLDFPLQNGAYNKMLITINGEVKPNAKQFTVNLRRGNDIAFHINPRFSEGGKPVIVRNSMIGNNWGREERELPSFPFVPGKPFEMKILITDTEYKVAVNKSHLLEFKHRVFELNQITGLSIYNDVTLSTVNVETLQ
# Key:
# Experiment in all cases: glycan array binding signal (z-score within array); higher = stronger binding
# Conditions in all cases: glycan notation: IUPAC condensed, linker removed
# [1] = molecular target: Fuc(a1-2)Gal(b1-3)GalNAc(a1-3)[Fuc(a1-2)]Gal(b1-4)Glc
# Method in brief: (§1)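 Columns mapping to the same glycan were averaged after glycan names were converted to IUPAC-condensed notation. The data come from 3228 arrays in the Consortium for Functional Glycomics database, limited to those with an available protein sequence. Binding is reported as a within-array Z-score averaged across arrays of one protein sequence and across linkers.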
# [2] = molecular target: Fuc(a1-2)Gal(b1-3)GlcNAc(b1-3)[Fuc(a1-2)Gal(b1-3)GlcNAc(b1-6)]GalNAc
# Method in brief: as §1
# [3] = molecular target: Fuc(a1-2)Gal(b1-4)Fuc(a1-3)]GlcNAc(b1-2)Man(a1-3)[Fuc(a1-2)Gal(b1-4)[Fuc(a1-3)]GlcNAc(b1-2)Man(a1-6)]Man(b1-4)GlcNAc(b1-4)GlcNAc
# Method in brief: as §1
# [4] = molecular target: Fuc(a1-2)Gal(b1-4)GlcNAc(b1-2)Man(a1-3)[Fuc(a1-2)Gal(b1-4)GlcNAc(b1-2)Man(a1-6)]Man(b1-4)GlcNAc(b1-4)GlcNAc
# Method in brief: as §1
# [5] = molecular target: Fuc(a1-2)Gal(b1-4)GlcNAc(b1-2)Man(a1-3)[Fuc(a1-2)Gal(b1-4)GlcNAc(b1-2)Man(a1-6)]Man(b1-4)GlcNAc(b1-4)[Fuc(a1-6)]GlcNAc
# Method in brief: as §1
# [6] = molecular target: Fuc(a1-2)Gal(b1-4)GlcNAc(b1-3)Gal(b1-4)GlcNAc(b1-2)Man(a1-3)[Fuc(a1-2)Gal(b1-4)GlcNAc(b1-3)Gal(b1-4)GlcNAc(b1-2)Man(a1-6)]Man(b1-4)GlcNAc(b1-4)GlcNAc
# Method in brief: as §1
# [7] = molecular target: Fuc(a1-2)Gal(b1-4)GlcNAc(b1-6)GalNAc
# Method in brief: as §1
# [8] = molecular target: Fuc(a1-2)[Gal(a1-4)]Gal(b1-4)GlcNAc
# Method in brief: as §1
# [9] = molecular target: Fuc(a1-2)[GalNAc(a1-3)]Gal(b1-3)GlcNAc
# Method in brief: as §1
# [10] = molecular target: Fuc(a1-2)[GalNAc(a1-3)]Gal(b1-4)[Fuc(a1-3)]GlcNAc
# Method in brief: as §1
# [11] = molecular target: Fuc(a1-2)[GalNAc(a1-4)]Gal(b1-4)GlcNAc
# Method in brief: as §1
# [12] = molecular target: Fuc(b1-3)GlcNAc
# Method in brief: as §1
# [13] = molecular target: Gal(a1-3)Gal(b1-3)GlcNAc(b1-3)GalNAc
# Method in brief: as §1
# [14] = molecular target: Gal(a1-3)Gal(b1-4)Glc
# Method in brief: as §1
# [15] = molecular target: Gal(a1-3)GalNAc
# Method in brief: as §1
# [16] = molecular target: Gal(b1-3)GalNAc(b1-3)Gal
# Method in brief: as §1
# [17] = molecular target: Gal(b1-3)[Fuc(a1-4)]GlcNAc(b1-6)GalNAc
# Method in brief: as §1
# [18] = molecular target: Gal(b1-3)[GlcNAc(b1-6)]GalNAc
# Method in brief: as §1
# [19] = molecular target: Gal(b1-4)GlcNAc
# Method in brief: as §1
# [20] = molecular target: Gal(b1-4)GlcNAc(b1-2)Man(a1-3)[Gal(b1-4)GlcNAc(b1-2)Man(a1-6)][Gal(b1-4)GlcNAc(b1-4)]Man(b1-4)GlcNAc(b1-4)[Fuc(a1-6)]GlcNAc
# Method in brief: as §1
# [21] = molecular target: Gal(b1-4)GlcNAc(b1-3)Gal(b1-4)GlcNAc(b1-3)Gal(b1-4)GlcNAc(b1-2)Man(a1-3)[Gal(b1-4)GlcNAc(b1-3)Gal(b1-4)GlcNAc(b1-3)Gal(b1-4)GlcNAc(b1-2)Man(a1-6)]Man(b1-4)GlcNAc(b1-4)[Fuc(a1-6)]GlcNAc
# Method in brief: as §1
# [22] = molecular target: Gal(b1-4)GlcNAc(b1-3)Gal(b1-4)GlcNAc(b1-3)Gal(b1-4)GlcNAc(b1-3)Gal(b1-4)GlcNAc(b1-2)Man(a1-3)[Gal(b1-4)GlcNAc(b1-3)Gal(b1-4)GlcNAc(b1-3)Gal(b1-4)GlcNAc(b1-3)Gal(b1-4)GlcNAc(b1-2)Man(a1-6)]Man(b1-4)GlcNAc(b1-4)GlcNAc
# Method in brief: as §1
# [23] = molecular target: Gal(b1-4)GlcNAc(b1-3)Gal(b1-4)GlcNAc(b1-3)Gal(b1-4)GlcNAc(b1-3)Gal(b1-4)GlcNAc(b1-2)Man(a1-3)[Gal(b1-4)GlcNAc(b1-3)Gal(b1-4)GlcNAc(b1-3)Gal(b1-4)GlcNAc(b1-3)Gal(b1-4)GlcNAc(b1-2)Man(a1-6)]Man(b1-4)GlcNAc(b1-4)[Fuc(a1-6)]GlcNAc
# Method in brief: as §1
# [24] = molecular target: Gal(b1-4)GlcNAc(b1-3)Gal(b1-4)GlcNAc(b1-3)Gal(b1-4)GlcNAc(b1-3)Gal(b1-4)GlcNAc(b1-2)[Gal(b1-4)GlcNAc(b1-3)Gal(b1-4)GlcNAc(b1-3)Gal(b1-4)GlcNAc(b1-3)Gal(b1-4)GlcNAc(b1-6)]Man(a1-6)[Gal(b1-4)GlcNAc(b1-3)Gal(b1-4)GlcNAc(b1-3)Gal(b1-4)GlcNAc(b1-3)Gal(b1-4)GlcNAc(b1-2)Man(a1-3)]Man(b1-4)GlcNAc(b1-4)[Fuc(a1-6)]GlcNAc
# Method in brief: as §1
# [25] = molecular target: Gal(b1-4)GlcNAc(b1-3)Gal(b1-4)GlcNAc(b1-3)Gal(b1-4)GlcNAc(b1-3)Gal(b1-4)GlcNAc(b1-3)Gal(b1-4)GlcNAc(b1-2)Man(a1-3)[Gal(b1-4)GlcNAc(b1-3)Gal(b1-4)GlcNAc(b1-3)Gal(b1-4)GlcNAc(b1-3)Gal(b1-4)GlcNAc(b1-3)Gal(b1-4)GlcNAc(b1-2)Man(a1-6)]Man(b1-4)GlcNAc(b1-4)GlcNAc
# Method in brief: as §1
binder,measurement,setting,value
B1,glycan array binding signal (z-score),[1],-0.254
same,glycan array binding signal (z-score),[2],-0.164
same,glycan array binding signal (z-score),[3],-0.125
same,glycan array binding signal (z-score),[4],-0.218
same,glycan array binding signal (z-score),[5],-0.209
same,glycan array binding signal (z-score),[6],1.52
same,glycan array binding signal (z-score),[7],-0.25
same,glycan array binding signal (z-score),[8],-0.087
same,glycan array binding signal (z-score),[9],-0.212
same,glycan array binding signal (z-score),[10],-0.206
same,glycan array binding signal (z-score),[11],-0.233
same,glycan array binding signal (z-score),[12],-0.277
same,glycan array binding signal (z-score),[13],-0.287
same,glycan array binding signal (z-score),[14],-0.233
same,glycan array binding signal (z-score),[15],-0.007
same,glycan array binding signal (z-score),[16],-0.183
same,glycan array binding signal (z-score),[17],-0.208
same,glycan array binding signal (z-score),[18],-0.231
same,glycan array binding signal (z-score),[19],-0.237
same,glycan array binding signal (z-score),[20],-0.247
same,glycan array binding signal (z-score),[21],4.37
same,glycan array binding signal (z-score),[22],4.2
same,glycan array binding signal (z-score),[23],5.59
same,glycan array binding signal (z-score),[24],4.6
same,glycan array binding signal (z-score),[25],6.65
